# From the supplement of paper PMC6555819
# Columns and labels:
# Test in all cases: PBM binding z-score (relative to random genomic background probes); higher = stronger binding; sequences stand for … in GC…GCGATTGACAGCGTAGAATGAAGG
# [1] = system: RARb homodimer (NR concentration 270 nM)
# How it was run: (§1)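 Binding z-scores take random background probes as their reference. They come from custom Agilent 4×180K protein-binding microarrays incubated 1 h with ligand-free nuclear receptor dimers, with antibodies against each partner (one per run) detecting binding. Scanned fluorescence was regression-normalized.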
# [2] = system: RARg:RXRa (NR concentration 270 nM, RXRa partner concentration 90 nM)
# How it was run: as §1
# [3] = system: RARg homodimer (NR concentration 270 nM)
# How it was run: as §1
# [4] = system: RXRa DBDmut IVT, anti-RXR (DBD mutation: RXRa K156A/R161A, NR concentration 90 nM)
# How it was run: as §1
# [5] = system: RXRa homodimer (NR concentration 180 nM)
# How it was run: as §1
# [6] = system: THRa:RXRa (NR concentration 90 nM, RXRa partner concentration 90 nM)
# How it was run: as §1
# [7] = system: THRa homodimer (NR concentration 90 nM)
# How it was run: as §1
# [8] = system: VDR homodimer (NR concentration 270 nM)
# How it was run: as §1
Sequence,PBM binding z-score [1],PBM binding z-score [2],PBM binding z-score [3],PBM binding z-score [4],PBM binding z-score [5],PBM binding z-score [6],PBM binding z-score [7],PBM binding z-score [8]
ACCTCTAGGTAAAGATAGTTCAGTGAATGCAAAT,0.723,0.4,0.505,0.0276,0.0359,0.533,-0.346,0.268
ATCGAAAGGTAGAAGGTGAGTATACCCACCCGAA,0.237,0.633,0.664,-0.929,0.752,0.231,-0.265,-0.279
AGTCAAAGTTCGGGACGAGGTAACGTAAAGCACG,0.989,2.06,1.49,0.847,1.07,2.89,1.13,0.532
CCGACTGGGGCAGAAATGTTACCATACCATCCGG,-0.118,0.0842,0.109,-0.424,0.066,-0.666,-0.0908,-0.0383
GGAAGGAGGGCATTCGAGTTGATAGCATGGCGAT,1.15,0.897,1.34,1.47,0.679,2.83,0.445,2.01
AGAACGAGGGCAATGAGTTGATAGAACGGGTGGC,0.861,1.14,1.61,2.13,0.744,0.969,-0.182,2.82
CCTACTGGGCCACGAGAGGTCATTGATTCAGTGA,3.75,3.95,3.64,0.702,4.15,4,1.33,3.47
CCAGACAGGTGAGAAGATAACTCAGCCTCGATTA,-0.0712,0.21,0.586,0.0832,0.262,-0.0838,-0.477,-0.188
ACAGACAGGTAAGTGAAGGTAACTCAGCTGGACG,-0.171,-0.116,0.263,-0.281,-0.0799,0.972,-0.0252,-0.27
TCTCGCAGGCCAGAGGGTCACTCAAGAGGTACGG,2.75,2.79,2.32,0.313,2.76,1.73,0.0741,0.536
ACTAGCAGGCTAAGTTTGGGTCACTCAAACAAAG,1.72,0.94,0.818,-0.349,0.549,2.37,0.936,-0.0144
CCTAGTTGGTCAAGTTCACACACGCTATAGGTAC,3.1,2.45,2.72,3.31,2,2.12,1.46,5.29
CGTACAAGGTCAATGCTAGGTCAGTGAAAGCATT,5.18,7.9,7.1,3.82,6.04,4.45,3.05,3.22
TCACCAAGGTGAAGGTCGTTGATCCCTCTGTAGA,1.71,1.55,1.08,0.927,2.01,2.27,0.819,0.342
